Results: PubChem BioAssay AID488922 (Johns Hopkins Ion Channel Center, 2010)
The campaign covered roughly 310,000 compounds. About 3,800 (1.2%) were called active.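 How the source made its calls: active means ratio B-score over 3 SD below the library mean, with starting fluorescence within 5 SD of its mean; inactive means the rest, inconclusive results apart.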 Shown is part of a subset that was picked to be rich in actives.

target: Potassium channel subfamily K member 9 (Homo sapiens) (UniProt Q9NPC2); test: KCNK9 potassium channel inhibitors, primary screen, HEK293 cells, thallium flux (AID 488922); conditions: HEK293 KCNK9, FluxOR thallium flux fluorescence, at 10 µM; hits give low values;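 on B-score: negative B-score means less thallium flux so channel inhibition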
Sequence (Q9NPC2 whole entry, looked up): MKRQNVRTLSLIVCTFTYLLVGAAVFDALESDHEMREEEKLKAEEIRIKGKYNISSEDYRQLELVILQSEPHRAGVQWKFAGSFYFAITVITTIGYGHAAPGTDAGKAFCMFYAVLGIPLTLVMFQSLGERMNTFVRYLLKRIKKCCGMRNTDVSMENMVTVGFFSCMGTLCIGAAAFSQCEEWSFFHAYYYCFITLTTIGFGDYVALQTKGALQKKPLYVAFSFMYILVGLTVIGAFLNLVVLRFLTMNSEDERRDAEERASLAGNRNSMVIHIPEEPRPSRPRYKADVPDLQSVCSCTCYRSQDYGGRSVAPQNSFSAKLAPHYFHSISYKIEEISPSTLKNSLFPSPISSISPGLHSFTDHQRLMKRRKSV

| Structure (SMILES) | B-score |
| --- | --- |
| FC(F)(F)c1cc(-c2cccs2)nc(NCc2ccco2)n1 | inactive |
| CCCNC(=O)CSc1nc(Cc2ccccc2)nc2ccccc12 | -7.59 (active) |
| Cc1c(C(C)(C)O)[nH]c2ccc(C#N)cc12 | inactive |
| CC1CCCN(CCCNC(=O)CN2C(=O)COc3ccc(S(=O)(=O)N4CCOCC4)cc32)C1 (stereo unspecified) | inactive |
| Cc1cc(C)c2cc(CN(Cc3nnnn3Cc3ccc(F)cc3)C3CCCC3)c(=O)[nH]c2c1 | inactive |
| CCCCn1c(N)c(N(CC(C)C)C(=O)c2cccc(S(=O)(=O)N3CCN(C(C)=O)CC3)c2)c(=O)[nH]c1=O | inactive |
| O=C(Nc1ccc(F)cc1)C1CCCN(S(=O)(=O)c2ccc(-n3cnnn3)cc2)C1 (stereo unspecified) | inactive |
| Cc1ccccc1C(=O)Nc1ccccc1Sc1ccccc1 | inactive |
| Cc1cccc(NC(=O)c2sc3nc4c(c(-c5ccco5)c3c2N)CCC4)c1 | -10.4 (active) |
| CCn1c(SCC(=O)Nc2cc(C)c(Cl)cc2OC)nnc1-c1ccco1 | inactive |
| Cc1cc(C)nc(-n2nc(C)cc2NC(=O)c2ccc(F)cc2F)n1 | inactive |
| Cc1cc(C)nc(NS(=O)(=O)c2ccc(N3C(=O)C4CCCCC4C3=O)cc2)n1 (stereo unspecified) | inactive |
| CCC1C(=O)NCCN1C(=O)c1ccc2nc(Cc3ccc(OC)cc3)oc2c1 (stereo unspecified) | inactive |
| Oc1ccc(/C=N/N(Cc2ccccc2)c2ccccc2)cc1 | -7.55 (active) |
| Cc1ccc(S(=O)(=O)N2CCN(CC(=O)N/N=C/c3ccc(Br)s3)CC2)cc1 | inactive |
| COc1ccc(C2CC(c3cccs3)=NN2c2ccc(F)cc2)cc1OC (stereo unspecified) | -7.88 (active) |
| O=C1/C(=C/c2cccs2)CCC1C1CCCC1 (stereo unspecified) | inactive |
| COc1ccc(-c2n[nH]c(C)c2-c2ccccc2OC)c(O)c1 | inactive |
| O=C(Nc1ccccc1Cl)Nc1cccc2cccnc12 | inactive |
| COc1ccc(C)cc1NC(=O)NCCCCc1ccccc1 | inactive |
| OCCCNC(c1ccccc1)c1ccc(O)cc1 (stereo unspecified) | inactive |
| O=C(c1ccc(Cn2cc([N+](=O)[O-])cn2)o1)N1CCCC1 | inactive |
| COc1cc(NC(=O)Nc2ccc(C)cc2)cc([N+](=O)[O-])c1 | inactive |
| CCOC(=O)Cc1csc(SCC(=O)NC(C)C23CC4CC(CC(C4)C2)C3)n1 (stereo unspecified) | inactive |
| CCOc1ccc(C2c3[nH]c4ccccc4c3CCN2Cc2cccn2-c2ncccn2)cc1 (stereo unspecified) | -9.89 (active) |
| COC(=O)C1C(=O)NCC1c1ccc(C)cc1 (stereo unspecified) | inactive |

| Structure (SMILES) | B-score |
| --- | --- |
| Cc1cc(=O)oc2c1ccc1ccccc12 | inactive |
| O=C(O)/C=C/C(=O)NNc1ccc([N+](=O)[O-])cc1 | inactive |
| COc1ccc(NC(=O)CN(C)C(=O)CC2CCCCC2)cc1 | inactive |
| CC1CCC2(CC1)NC(=O)N(CC(=O)c1cccn1C)C2=O (stereo unspecified) | inactive |
| CN(C)S(=O)(=O)c1cccc(NC(=O)COC(=O)C2(c3ccccc3F)CCCC2)c1 | inactive |
| Cc1nn(CC(=O)Nc2nc3ccccc3s2)c(C)c1[N+](=O)[O-] | -10.4 (active) |
| CCSc1nsc(NC(=O)Nc2cccc(C(C)=O)c2)n1 | inactive |
| O=C(Nc1ccccc1N1CCCC1)c1ccc2ccccc2c1 | inactive |
| CCC1(C)Cc2c(sc3nc(SC)nc(N)c23)CO1 (stereo unspecified) | inactive |
| Cc1cccc(N2CCN(C(c3ccccc3)c3nnnn3CC3CCCO3)CC2)c1C (stereo unspecified) | inactive |
| Cc1cccc(C(=O)Nc2ccc(C(=O)N/N=C/c3cccc(C)n3)cc2)c1 | inactive |
| O=C(Nc1c2c(nc3ccccc13)CCCC2)c1ccccc1Br | inactive |
| CCC1CCC/C1=N\NC(=O)c1ccc(Cl)cc1 (stereo unspecified) | inactive |
| Cn1nc(-c2ccc(Cl)cc2)c2cc(C(=O)NCc3ccco3)sc21 | inactive |
| Cc1ccc(-n2c(SCC(=O)Nc3ncc(Cl)cc3Cl)nc3ccccc32)cc1 | inactive |
| CN(C)c1ccc(/C=N\S(=O)(=O)c2ccccc2)cc1 | inactive |
| CSc1cccc(NC(=S)N(C(C)C)C(C)c2ccccn2)c1 (stereo unspecified) | -17.5 (active) |
| COc1ccccc1C(c1nnnn1C(C)(C)C)N1CCN(Cc2ccccc2)CC1 (stereo unspecified) | -21.5 (active) |
| O=C(O)COCC(=O)NCc1csc2ccc(Cl)cc12 | inactive |
| O=C(CSc1ncn[nH]1)NCc1ccc2c(c1)OCO2 | inactive |
| Cc1ccc(C(=O)NC2CCN(C(=O)Nc3ccc(F)cc3)CC2)cc1 | inactive |
| COc1cnn(-c2ccc([N+](=O)[O-])cc2)c(=O)c1Cl | inactive |
| COc1cccc2cc(C(C)N(CCCN3CCOCC3)C(=O)Nc3ccc(Cl)cc3)oc12 (stereo unspecified) | -9.66 (active) |
| COc1ccccc1C(c1nnnn1CC1CCCO1)N1CCN(c2ccccc2)CC1 (stereo unspecified) | inactive |
| COc1ccc(-c2nc(CCNC(=O)c3ccc(Br)o3)cs2)cc1 | -10.5 (active) |
| CCC(C)(C)n1nnnc1C(c1cccs1)N1CCN(c2nc3ccccc3s2)CC1 (stereo unspecified) | -9.04 (active) |

| Structure (SMILES) | B-score |
| --- | --- |
| COc1cnc(SCc2ccc(Cl)c(Cl)c2)nc1Cl | inactive |
| O=C(Nc1cccc(CCc2ccccn2)c1)c1ccc(Cl)cc1 | inactive |
| CCCCn1c(=O)c(C(C)=O)c(O)c2ccccc21 | inactive |
| CCOC(=O)C(C)Sc1nc2ccccc2c(=O)n1CC1CCCCC1 (stereo unspecified) | -11.7 (active) |
| COc1ccc(CNS(=O)(=O)c2ccc(NC(=O)N3CCCCC3)cc2)cc1 | inactive |
| CCOc1c(OC)cccc1C(=O)NCC1(c2ccccc2)CCCC1 | inactive |
| COc1ccc(C2CC(c3cccs3)=NN2C(=O)CSc2nnc(N)s2)cc1OC (stereo unspecified) | inactive |
| COc1ccc(/C=N/NC(=O)c2ccc3c(c2)OCCO3)c(OC)c1 | inactive |
| Cc1cccc(C(=O)NCc2nnc(SC(C)C(=O)Nc3nnc(C)s3)n2C)c1 (stereo unspecified) | inactive |
| Cc1c(Cl)cccc1NC(=S)N(Cc1ccccc1)Cc1cccnc1 | inactive |
| O=C(Nn1c(SCc2ccc([N+](=O)[O-])cc2)nc2ccccc2c1=O)c1ccc(F)cc1 | -8.82 (active) |
| COc1cc(C(=S)N2CCOCC2)cc(OC)c1OC(=O)c1cc([N+](=O)[O-])cc([N+](=O)[O-])c1 | inactive |
| CC(=O)N1CCN(c2ccccc2NC(=S)NC(=O)c2cc3ccccc3o2)CC1 | inactive |
| O=C(c1ccccc1Cl)N(Cc1ccccc1F)N1C(=O)CCCC1=O | inactive |
| Cc1ccc(CN(C(=O)c2sc3ccccc3c2Cl)C2CCS(=O)(=O)C2)cc1 (stereo unspecified) | -7.41 (active) |
| CCC(C)NC(=O)CN(C1CCCCC1)S(C)(=O)=O (stereo unspecified) | inactive |
| Brc1ccc(-c2noc(-c3ccccc3)n2)o1 | inactive |
| COc1ccc(C(=O)Nc2ccccc2C(=O)N/N=C/c2ccc(O)c(OC)c2)cc1 | -10.2 (active) |
| O=C1CCN(Cc2ccc([N+](=O)[O-])cc2)CCN1[C@H](CO)Cc1ccccc1 | inactive |
| O=[N+]([O-])/C=C1\CCCCCN1 | inactive |
| CC1CCCCC1NC(=O)COC(=O)Cc1ccc(Br)cc1 (stereo unspecified) | inactive |
| COc1cc(Cl)c(C)cc1NC(=O)CSc1nnc(-c2ccco2)n1CC(C)C | -10 (active) |
| Cc1nc2nc(SCC(=O)Nc3cccc(F)c3)[nH]c2cc1Br | inactive |
| C=CCNC(=O)COC(=O)c1ccccc1C(=O)N(C)C1CCCCC1 | -6.84 (active) |
| Cc1ccc(C)c(Cn2cnc3c(oc4ccccc43)c2=O)c1 | inactive |
| COC(=O)c1cc(NC(=O)CC2C(=O)NCCN2C(=O)c2ccc(F)cc2)cc(C(=O)OC)c1 (stereo unspecified) | inactive |

| Structure (SMILES) | B-score |
| --- | --- |
| O=C(NCc1ccco1)c1nc(-c2ccccc2)n(-c2ccccc2)n1 | inactive |
| Cc1c(C(=O)Nc2ccccn2)oc2ccc(Br)cc12 | -9.33 (active) |
| Cc1ccc(Cl)cc1NC(=S)N(CCN(C)C)Cc1cccs1 | inactive |
| CC(C)(C)n1nnnc1C(c1ccc(F)cc1)N1CCN(Cc2ccc3c(c2)OCO3)CC1 (stereo unspecified) | inactive |
| Cc1ccc(NC(=O)CN2CCCCC2)c2c1CC(C)(C)O2 | inactive |
| CCOC(=O)CSc1nc2c(sc(=S)n2CCc2ccccc2)c(=O)n1Cc1ccco1 | -8.91 (active) |
| CCOC(=O)c1sc(=NC(=O)c2ccc(Br)cc2)n(C)c1C | inactive |
| CCOc1ccc(OCC(=O)Nc2c3c(nn2C(C)(C)C)CS(=O)(=O)C3)cc1 | inactive |
| Cc1c(C(=O)NCC2CCCO2)sc2nc(-c3ccccc3)cn12 (stereo unspecified) | inactive |
| CCOC(=O)CSC1=C(C#N)C(c2ccco2)C(C(=O)OCc2ccccc2)=C(C)N1 (stereo unspecified) | -7.3 (active) |
| CCOc1ccc(C(C)C)cc1S(=O)(=O)n1nc(C)cc1C | -10.1 (active) |
| O=C(Cc1csc(Nc2nc(=S)[nH]c3ccccc23)n1)NCCCN1CCN(c2cccc(Cl)c2)CC1 | inactive |
| Cc1noc(C)c1C(=O)OCC(=O)N1CCN(S(=O)(=O)c2ccc3ccccc3c2)CC1 | inactive |
| Cc1ccccc1-n1cc(CNC(=O)CC2C(=O)NCCN2C/C=C/c2ccccc2)cn1 (stereo unspecified) | inactive |
| O=C(NCC1CCCO1)c1cc2c([nH]c3ccccc32)c(-c2ccc(F)cc2)n1 (stereo unspecified) | inactive |
| Cc1c(C(=O)N2CC(C)OC(C)C2)sc2nc(-c3ccccc3)cn12 (stereo unspecified) | inactive |
| Cc1noc(C)c1C(=O)Nc1ccccn1 | inactive |
| O=C(Nc1ccccc1)O/N=C1/CCCc2occc21 | inactive |
| CCOc1ncccc1C(=O)NCCc1ccc(OC)cc1 | inactive |
| CCC1(C)Cc2c(sc3nc(SC)[nH]c(=O)c23)CO1 (stereo unspecified) | inactive |
| Cc1ccc(-c2cc(C(=O)N/N=C/C=C/c3ccco3)c3ccccc3n2)cc1C | inactive |
| O=c1c([N+](=O)[O-])cc(C(F)(F)F)cn1Cc1cccc(Cl)c1 | inactive |
| OCCCNc1nc(-c2ccccc2)c2cc(Cl)ccc2n1 | inactive |
